Results filed as inconclusive are left out. Unmarked numbers belong to inactive results. Active and inactive are the calls of the source. Calls follow the shape of the full dose curve.
These molecules were tested against Beta-2 adrenergic receptor (Homo sapiens) (UniProt P07550) (assay: Adrenergic beta2 receptor (ADRB2) small molecule antagonists, cell-based qHTS assay (AID 1963592; also: nearly all actives have a fitted effect of over 50% in size)). Settings: CHO-ADRB2 cells, isoproterenol-stimulated cAMP HTRF ratio, 0.5 h; series mostly up to 92.4 µM; activity change, negative = inhibition: at the top concentration.
Beta-2 adrenergic receptor (Homo sapiens), sequence (P07550 whole entry, looked up): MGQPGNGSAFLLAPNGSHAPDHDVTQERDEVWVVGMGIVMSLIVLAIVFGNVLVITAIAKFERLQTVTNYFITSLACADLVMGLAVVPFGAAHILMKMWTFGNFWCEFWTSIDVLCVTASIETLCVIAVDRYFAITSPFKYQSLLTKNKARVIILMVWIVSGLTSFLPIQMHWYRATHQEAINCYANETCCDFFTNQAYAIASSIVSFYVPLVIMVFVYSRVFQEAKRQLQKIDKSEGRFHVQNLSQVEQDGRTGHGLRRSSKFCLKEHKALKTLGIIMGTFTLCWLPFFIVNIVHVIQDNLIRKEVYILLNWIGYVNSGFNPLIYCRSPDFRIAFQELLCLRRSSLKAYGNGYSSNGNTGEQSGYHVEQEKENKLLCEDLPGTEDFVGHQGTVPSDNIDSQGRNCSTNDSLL
Text: U.S. Tox21 Program National Center for Advancing Translational Sciences [NCATS] Division of Preclinical Innovation [DPI] U.S. Environmental Protection Agency [EPA] National Institutes of Environmental Health Sciences [NIEHS] National Toxicology Program [NTP] U.S. Food and Drug Administration [FDA] Tox21 Assay Overview: Beta adrenergic receptors (Beta-ARs) belong to the G-protein coupled receptor (GPCR) superfamily, includes three subtypes - beta1, beta2, and beta3. Beta1-AR is the predominant receptor subtype expressed in the heart, and beta2-AR is expressed in the kidney, lung, blood vessel and in the heart, and beta3 is found in the adipocytes. Beta1 and 2 ARs couple to Gs protein and elevate cyclic adenosine mono phosphate (cAMP), which activates protein kinase A and leads to the downstream signaling responsible for the physiological actions. Beta-AR agonists or antagonists are the most prescribed therapeutic agents for heart failure and asthma, and these were one of the first target receptors for the rational drug design. Tox21 10K compound library was screened using the cAMP-Gs dynamic assay (Cisbio Bioassays, Shelton, CT) to identify agonists/antagonists of the Gs-coupled human adrenergic, beta2 receptor (ADRB2) in the CHO-ADRB2 cell line (Codex BioSolutions, Inc. Gaithersburg, MD), which stably over-expresses ADRB2. The principle of cAMP-Gs dynamic assay is based on HTRF technology, which facilitates the fluorescence resonance energy transfer (FRET) between donor Europium cryptate and acceptor d2-labeled cAMP. The cAMP generated within cells competes with the red acceptor, d2-labled cAMP, for binding to the monoclonal anti-cAMP-cryptate (Europium donor). An increase in intracellular cAMP leads to the disruption of FRET signal, and the signal is inversely proportional to the cAMP concentration. Propranolol HCl (Sigma-Aldrich, St. Louis, MO) was used as a positive control in the screening.
Tox21 Assay Protocol Summary: CHO-ADRB2 cells were dispensed at 1,000/well in 4uL assay medium into white/solid 1536-well plates (Greiner Bio-One North America Inc., Monroe, NC) using a Multidrop Combi dispenser (ThermoFisher Scientific, Waltham, MA). The assay plates were incubated at 37C and 5% CO2 for an overnight (18-20hr). Then positive control and test compounds dissolved in DMSO were transferred to the assay plates at 23nL using a Pintool station (Wako, San Diego, CA). Following the compound and positive control transfer, 1uL agonist-stimulation mix containing 1nM Isoproterenol HCl, 100uM IBMX and 25uM Ro-20-1724 was added to each well of the assay plates using BioRAPTR Flying Reagent Dispenser (FRD, Beckman Coulter, Brea, CA). The assay plates were incubated at room temperature for 0.5hr. Then 2.5ul each d2-labled cAMP and anti-cAMP-cryptate solutions were added separately to each well of the assay plates using an FRD and the assay plates were incubated at room temperature for 1hr. The fluorescence signal was measured at two different wavelengths (665nm and 615nm) using an Envision plate reader (Perkin Elmer, Shelton, CT). Data were expressed as the ratio of 665 nm/615 nm.
In the case of `Cn1nnc2c(C(N)=O)ncn2c1=O`, the “activity change, negative = inhibition” value is reported as 10% [at 42.5 µM]. For `CC(=O)OC1CCC(C(C)(C)C)CC1` (stereo not given), the “activity change, negative = inhibition” value was 10.9%. In the case of `CC1=C2[C@@H]([C@H](C)CC[C@H]2/C=C(\C)C(=O)O)[C@H](O)C1`, the “activity change, negative = inhibition” value is reported as 0.87%. In the case of `CCN(CC)CC(=O)Nc1c(C)cccc1C(=O)OC`, the “activity change, negative = inhibition” value is reported as -11.9% [at 42.5 µM]. For `CCCC(=O)OCOC(=O)C1=C(C)NC(C)=C(C(=O)OC)C1c1cccc(Cl)c1Cl` (stereo not given), the “activity change, negative = inhibition” value was 1.89% [at 42.5 µM]. `Nc1cc(C(=O)O)c(O)c(S(=O)(=O)O)c1` was tested, and the “activity change, negative = inhibition” value was 3.98%. In the case of `CCC(=O)OC(=O)CC`, the “activity change, negative = inhibition” value is reported as -1.5%. For `CCN(CC)CCOc1ccc(C(O)(Cc2ccc(Cl)cc2)c2ccc(C)cc2)cc1` (stereo not given), the “activity change, negative = inhibition” value was -3.16% [at 42.5 µM]. `CN(C)CCN(Cc1ccsc1)c1ccccn1` was tested, and the “activity change, negative = inhibition” value was 0.869% [at 42.5 µM]. In the case of `CC(=O)Nc1ccn(C2COC(COC(=O)c3ccccc3)O2)c(=O)n1` (stereo not given), the “activity change, negative = inhibition” value is reported as 6.46% [at 42.5 µM]. With `CC(O)COC(C)(C)C` (stereo not given) the “activity change, negative = inhibition” value was -11.6%. In the case of `CCOC(=O)CC`, the “activity change, negative = inhibition” value is reported as -7.19%. In the case of `Cc1cnc(NS(=O)(=O)c2ccc(N)cc2)nc1`, the “activity change, negative = inhibition” value is reported as -4.68% [at 42.5 µM]. `CN1CCN(c2c(F)cc3c(=O)c(C(=O)O)cn4c3c2OCN4C)CC1` gave an activity change, negative = inhibition of 2.14% [at 19 µM]. In the case of `O=C(CO)[C@@H](O)[C@H](O)[C@H](O)CO`, the “activity change, negative = inhibition” value is reported as -19%. With `COC(=O)c1cc(C(=O)OC)cc(S(=O)(=O)O)c1` the “activity change, negative = inhibition” value was 0.0863%. In the case of `CN(C)Cc1ccccc1`, the “activity change, negative = inhibition” value is reported as 0.125%. For `COCCOCC(OC)OC`, the “activity change, negative = inhibition” value was 4.21% [at 42.5 µM]. With `CCCCCCCCN(C)CCCCCCCC` the “activity change, negative = inhibition” value was -3.1%. For `O=C(CCCN1CCN(c2ccccn2)CC1)c1ccc(F)cc1`, the “activity change, negative = inhibition” value was -3.81% [at 42.5 µM]. With `CC(C)CCCC(C)(C)O` the “activity change, negative = inhibition” value was 0.851%. `CCOCC(O)COc1ccc(NC(=O)CC[S+](C)C)cc1` (stereo not given) was tested, and the “activity change, negative = inhibition” value was -0.887% [at 42.5 µM]. For `CC(C)OC(=O)c1cc2c(OCC(O)CNC(C)(C)C)cccc2[nH]1` (stereo not given), the Potency was 3.3 nM (active). In the case of `CS(=O)(=O)c1ccc([C@@H](C[C@H]2CCC(=O)C2)C(=O)Nc2cnccn2)cc1Cl`, the “activity change, negative = inhibition” value is reported as 5.34%. `O=C(O)CNCC(=O)O` showed an activity change, negative = inhibition of -7.9% [at 8.39 µM]. In the case of `CC(C)(Sc1cc(C(C)(C)C)c(O)c(C(C)(C)C)c1)Sc1cc(C(C)(C)C)c(O)c(C(C)(C)C)c1`, the “activity change, negative = inhibition” value is reported as -5.61% [at 42.5 µM]. For `Cn1c(=O)c2c(ncn2CC(=O)O)n(C)c1=O`, the “activity change, negative = inhibition” value was -8.85% [at 42.5 µM]. In the case of `On1nnc2ccccc21`, the “activity change, negative = inhibition” value is reported as 1.64%. With `Clc1nc(C(Cl)(Cl)Cl)c(Cl)c(Cl)c1Cl` the “activity change, negative = inhibition” value was -9.5%. With `CCCCCCCCCCCCOC(=O)c1ccc(O)cc1` the “activity change, negative = inhibition” value was 2.58%. With `CCCCS` the “activity change, negative = inhibition” value was -7.57%. For `CC(=O)CCCCn1c(=O)c2c(ncn2C)n(C)c1=O`, the “activity change, negative = inhibition” value was 12.2% [at 42.5 µM]. For `BrCCCCCBr`, the “activity change, negative = inhibition” value was 1.29%. For `O=C(O)Cc1c(Cl)ccc(Cl)c1Cl`, the “activity change, negative = inhibition” value was 1.08%. `C[C@@H]1CC[C@@]2(OC1)O[C@H]1C[C@H]3[C@@H]4CC[C@H]5C[C@@H](O)CC[C@]5(C)[C@H]4CC(=O)[C@]3(C)[C@H]1[C@@H]2C` gave an activity change, negative = inhibition of -3.89% [at 8.39 µM]. For `CCO[Si](C)(CCCOCC1CO1)OCC` (stereo not given), the “activity change, negative = inhibition” value was -5.43%. `CCCCC(CC)COC(=O)COc1ccc(Cl)cc1Cl` (stereo not given) was tested, and the “activity change, negative = inhibition” value was 2.63%. For `CC(C)(O)c1ccccc1`, the “activity change, negative = inhibition” value was 10.2%. In the case of `CN(C)[C@@H]1C(=O)C(C(=O)NCN2CCCC2)=C(O)[C@@]2(O)C(=O)C3=C(O)c4c(O)cccc4[C@@](C)(O)C3C[C@@H]12` (stereo not given in full), the “activity change, negative = inhibition” value is reported as -15.5% [at 42.5 µM]. For `COc1ccc(CN(CCN(C)C)c2ncccn2)cc1`, the “activity change, negative = inhibition” value was -4.16% [at 42.5 µM].

Reference: PubChem BioAssay (Tox21)
% is scaled to controls: 0 for no effect and ±100 for the full control effect; potency is read from the fitted curve at half-maximal effect.
